This is a sample that favours compounds with a hit; in the whole collection about 2.9% have one here.
pPAFAH inh = pPAFAH enzyme inhibitors, primary screen, biochemical, fluorescence polarization, human; recombinant pPAFAH, FP-rhodamine probe fluorescence polarization; AID 463082, 2010; inhibition, % at 3.39 µM; 330,000 tested, 1.5% active;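 active = inhibition above the mean inhibition across the screen plus 3 SD, cut at about 25% in these data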;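 also: inhibitors block binding of the rhodamine activity-based probe so polarization drops; 0% = enzyme with DMSO and 100% = wells lacking pPAFAH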
Target sequence (Q13093 whole entry, looked up): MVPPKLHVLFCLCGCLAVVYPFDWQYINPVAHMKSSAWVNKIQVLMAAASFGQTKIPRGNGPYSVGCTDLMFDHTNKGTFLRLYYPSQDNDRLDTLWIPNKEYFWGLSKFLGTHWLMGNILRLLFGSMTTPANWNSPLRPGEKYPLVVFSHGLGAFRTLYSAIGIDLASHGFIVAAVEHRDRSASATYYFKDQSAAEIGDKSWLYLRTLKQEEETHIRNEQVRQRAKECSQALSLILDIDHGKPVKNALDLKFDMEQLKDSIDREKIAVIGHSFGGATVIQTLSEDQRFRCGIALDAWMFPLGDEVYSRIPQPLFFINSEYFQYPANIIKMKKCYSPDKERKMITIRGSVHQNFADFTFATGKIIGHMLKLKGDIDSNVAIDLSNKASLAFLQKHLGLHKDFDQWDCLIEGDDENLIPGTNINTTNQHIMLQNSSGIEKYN
ZTA DNA inh = blocks Epstein-Barr virus ZTA, an EBNA-1 counter-screen; P03206; ZTA-DNA binding, fluorescence polarization; inhibition, % at 11 µM; 320,000 tested, 0.15% active; in the data active = inhibition above about 33%
PAFAH1B2 FP inh = PAFAH1B2 enzyme inhibitors, primary screen, biochemical, fluorescence polarization, human | Platelet-activating factor acetylhydrolase IB subunit alpha2 (Homo sapiens), P68402 | recombinant PAFAH1B2, FP-rhodamine activity probe | inhibition, % at 3.39 µM | 340,000 tested, 1.2% active;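 active = inhibition above the mean of all tested compounds plus 3 SD, cut at about 24% in these data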;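 also: 0% = enzyme with DMSO and 100% = wells lacking PAFAH1B2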
PAFAH2 FP inh = PAFAH2 enzyme inhibitors, primary screen, biochemical, fluorescence polarization, human. Platelet-activating factor acetylhydrolase 2, cytoplasmic (Homo sapiens), Q99487. recombinant PAFAH2, FP-rhodamine activity probe. inhibition, % at 3.39 µM. 340,000 tested, 0.99% active. AID 492956, 2010;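 active = inhibition above the mean over all tested compounds plus 3 SD, cut at about 30% in these data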;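 also: inhibitors block probe labeling of enzyme so polarization drops; 0% = enzyme with DMSO and 100% = wells lacking PAFAH2 protein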
EBNA-1 inh = EBNA-1 DNA-binding inhibitors, primary screen, biochemical, fluorescence polarization. inhibition, % at 14.8 µM. AID 1950, 2009. 300,000 tested, 0.34% active; in the data active = inhibition above about 28%
PAFAH1B3 inh = PAFAH1B3 enzyme inhibitors, primary screen, biochemical, fluorescence polarization, human; 340,000 tested, 0.28% active; recombinant PAFAH1B3, FP-rhodamine probe; inhibition, % at 3.39 µM; AID 492972, 2010; Platelet-activating factor acetylhydrolase IB subunit alpha1 (Homo sapiens), Q15102;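 active = inhibition above the screen-wide average of all tested compounds plus 3 SD, cut at about 25% in these data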;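 also: 0% = enzyme with DMSO only and 100% = wells lacking PAFAH1B3 protein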
Target sequence (Q15102 whole entry, looked up): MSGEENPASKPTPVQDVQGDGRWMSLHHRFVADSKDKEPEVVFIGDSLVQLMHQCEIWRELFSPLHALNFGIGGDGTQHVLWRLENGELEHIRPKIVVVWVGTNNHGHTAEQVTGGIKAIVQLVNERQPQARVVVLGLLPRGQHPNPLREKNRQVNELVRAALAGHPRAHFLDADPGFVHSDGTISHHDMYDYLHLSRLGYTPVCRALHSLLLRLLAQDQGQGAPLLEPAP
* hit, by the source's call; . = no result given.

SMILES | pPAFAH inh | ZTA DNA inh | PAFAH1B2 FP inh | PAFAH2 FP inh | EBNA-1 inh | PAFAH1B3 inh
CC(C)NC(=O)c1sc(=S)n2c1[nH]c(=O)c1ccc(C(=O)NCCc3ccc(Cl)cc3)cc12 | 17.1 | -8.4 | 15.2 | 9.9 | 0.4 | 12.2
CS(=O)(=O)N1CCN(c2ccc(NC(=O)C(c3ccccc3)c3ccccc3)cc2)CC1 | 4.3 | 6.8 | 1.6 | 3.4 | 1.8 | 5.0
Cc1ccc(C(=O)CCC(=O)OCC(=O)Nc2ccccc2SCC#N)cc1 | 26.5* | -15.7 | -0.4 | 0.2 | . | 11.3
CC(C)C1=NN2C(=N)CC(=O)N=C2S1 | 2.3 | -15.3 | 2.1 | 11.1 | -3.7 | 4.3
COc1ccc(S(=O)(=O)Nc2cccc3c2O[C@H](CN(C)Cc2ccc(Oc4ccccc4)cc2)[C@@H](C)CN([C@H](C)CO)C3=O)cc1 | 25.6* | . | -1.7 | 6.2 | . | 4.2
COCCNS(=O)(=O)c1cc2[nH]c3c(c2cc1C)C(=O)CC(C)(C)C3 | 2.7 | 2.8 | 2.8 | -4.3 | 0.5 | 6.0
CC1=C(C(=O)Nc2ccc(CC(=O)NCc3ccccc3C)cc2)SCCO1 | 15.8 | -2.4 | 4.6 | -1.1 | 6.1 | 4.4
C=CCN=C1S/C(=C\N(C)C)C(=O)N1S(=O)(=O)c1ccc(C)cc1 | -1.2 | . | 5.7 | 2.3 | . | 4.0
Cc1cc(NS(=O)(=O)c2ccc(Nc3nc(-c4ccc(C)c(C)c4)cs3)cc2)no1 | 34.3* | 11.9 | 8.2 | 24.8 | 13.7 | -1.9
CN(C(=O)CC1C(=O)NCCN1Cc1ccc(F)cc1)C1CCOCC1 (configuration not stated) | 2.6 | 11.9 | 2.6 | -1.5 | 10.3 | 6.8
Cc1ccc(C2CC(=O)Oc3cc(O)ccc32)cc1 (configuration not stated) | 17.1 | 1.3 | 24.3* | 25.6 | -9.1 | 34.5*
CCCC(C)C(=O)Nc1nc(C)c(-c2csc(Nc3cc(OC)ccc3OC)n2)s1 (configuration not stated) | 28.5* | -10.2 | 4.6 | -4.9 | -6.1 | 9.0
COc1ccc(N2CC(C(=O)O)CC2=O)cc1 (configuration not stated) | -0.7 | -6.1 | 2.0 | -8.7 | -4.0 | 0.0
COc1ccc(C(=O)O/N=C/c2ccc(S(=O)(=O)c3ccc(Cl)cc3)nc2)cc1 | -1.0 | -17.6 | 6.8 | 6.7 | -14.5 | 7.7
O=C(CN(c1ccccc1)S(=O)(=O)c1ccccc1)Nc1ccc(F)cc1 | -1.3 | -8.6 | 6.5 | 0.6 | 5.1 | 2.6
Cc1ccc(CS(=O)(=O)CC(C)(O)c2ccccc2)cc1 (configuration not stated) | 8.3 | 6.3 | 9.4 | -0.1 | 8.6 | 5.4
Cc1ccc(SCC(=O)OCC(=O)NCc2cccs2)cc1 | 24.4 | -4.2 | 27.9* | 3.2 | 4.0 | 4.8
CCCc1cc(=O)[nH]c(SCC(=O)Nc2ccc(C)cc2)n1 | 1.1 | -0.2 | 5.2 | 3.9 | -2.0 | 4.5
O=C(O)c1cc(NS(=O)(=O)c2ccc(F)cc2)cc(NS(=O)(=O)c2ccc(F)cc2)c1 | 15.4 | . | 42.4* | 31.8* | . | 4.7
CCC(C)(C)C1CCC2(CC1)NC(=O)N(CC(=O)NCCOc1ccccc1)C2=O (configuration not stated) | -5.6 | 5.0 | 28.5* | 9.5 | . | 11.5
Cc1ccccc1CSc1ncnc2ccccc12 | 31.7* | 2.3 | 4.2 | -2.4 | -5.4 | 5.7
Cc1ccc(/C(N)=N/OC(=O)c2ccc(F)cc2)cc1 | -0.3 | 2.7 | 2.9 | 6.2 | 8.0 | 6.7
CCN(CC(=O)NCc1ccc(F)cc1)CC(=O)Nc1cc(S(=O)(=O)N(C)C)ccc1C | 28.7* | -7.9 | -2.7 | 1.6 | . | -2.4
Nc1nc(-c2c(Cl)cccc2Cl)no1 | 1.0 | -4.8 | 4.3 | 0.9 | 2.0 | -6.4
COC(=O)[C@]1(C)N[C@H](CN(C)S(=O)(=O)c2ccccc2)[C@@H]2C(=O)N(Cc3ccccc3)C(=O)[C@@H]21 | -0.8 | . | -1.7 | 7.0 | . | 6.4
SMILES | pPAFAH inh | ZTA DNA inh | PAFAH1B2 FP inh | PAFAH2 FP inh | EBNA-1 inh | PAFAH1B3 inh
CC(/C=C/c1ccco1)=N\NC(=O)c1cc(Cl)ccc1O | 31.6* | 8.7 | 10.2 | 16.9 | -6.8 | 9.9
CN(C)C(=O)c1ccccc1NC(=O)Cc1cccc2ccccc12 | -3.9 | 9.5 | -3.1 | -1.9 | 4.7 | 6.7
O=C(Oc1cccc(Oc2ccccc2)c1)N1CCOCC1 | 25.3* | 12.0 | 4.9 | 5.3 | 7.4 | 6.4
CN1CCOC(=O)/C1=N/Nc1cc(Cl)ccc1Cl | 2.1 | 6.6 | 0.6 | 0.1 | 2.1 | 1.1
CNC(=O)COC(=O)c1cc(SC)ccc1Cl | -0.3 | -9.1 | 1.0 | 0.1 | -6.2 | 10.9
COc1ccccc1CNC(=O)/C=C/c1ccc(S(=O)(=O)NCc2ccco2)cc1 | 25.3* | -6.7 | -0.6 | 10.3 | -4.7 | 11.1
CCn1c(CNC(=O)COc2ccc(C(C)C)cc2)nnc1SCC(=O)Nc1ccccc1C(C)C | 29.9* | -12.3 | 3.2 | 2.3 | 0.3 | 5.8
CC(=O)NNC(=O)c1cc2c3ccccc3n(C)c2s1 | 2.6 | -6.1 | -6.2 | 6.2 | 6.9 | 2.8
O=C(O)c1cccc(S(=O)(=O)N(Cc2ccccc2)c2ccccc2)c1 | -0.7 | -7.3 | 25.6* | 7.2 | -5.2 | 3.0
O=C(/C=C/c1ccc(S(=O)(=O)NCc2ccco2)cc1)NCc1cccc(Cl)c1 | 29.0* | -20.7 | -0.9 | 1.9 | -6.3 | 6.5
CC(=O)c1ccccc1OC(=O)c1ccc(-c2ccccc2)cc1 | 1.5 | -4.2 | 0.1 | -0.6 | 1.2 | 6.0
CCc1ccc(NC(=O)CSc2nc(CSc3ccc(C)cc3)cc(=O)[nH]2)cc1 | 26.9* | 21.8 | 54.3* | 2.1 | -4.0 | 1.6
COc1ccc(OC)c(NC(=S)N2CCN(C(=O)C3CCCO3)CC2)c1 (configuration not stated) | . | . | 5.8 | 4.0 | . | -11.8
CCn1cc(S(=O)(=O)Nc2cc(F)ccc2C)cn1 | 14.9 | 5.3 | 8.2 | 2.3 | 0.2 | -4.2
CCCCOc1ccc2c(c1)C(=O)c1cc(O)ccc1-2 | 11.4 | 8.9 | 12.4 | 11.0 | 3.6 | 16.4
CN(CCc1ccccn1)C(=S)NC(=O)c1ccco1 | 3.8 | 6.4 | 52.8* | 1.0 | 11.5 | 4.9
O=C1C(c2ccccc2)NC(=S)N1C1CCCCC1 (configuration not stated) | 0.0 | -25.2 | 35.9* | 2.1 | -4.4 | 3.9
NC(=O)c1ccc(NC(=O)CN2C(=O)NC3(CCCCCCC3)C2=O)cc1 | 26.4* | . | 2.6 | 8.0 | . | 11.9
CCOc1cc(/C=C(/C#N)c2ccc(F)cc2)ccc1OCc1ccc(C(=O)O)o1 | 9.5 | -0.7 | 31.9* | -5.1 | -12.7 | -1.0
COc1ccc(S(=O)(=O)Nc2ccc3c(c2)C(=O)N([C@@H](C)CO)C[C@H](C)[C@H](CN(C)S(=O)(=O)c2ccc(F)cc2)O3)cc1 | 17.0 | . | 39.0* | 6.0 | . | 9.4
COc1ccc(/C=C/C(=O)C23CC4CC(CC(C4)C2)C3)cc1CN1CCOCC1 | 3.2 | 3.7 | 3.9 | 19.4 | -3.2 | 1.5
O=C(CSc1nc2ccccc2c(=O)[nH]1)c1ccc(O)c(O)c1 | 33.4* | 3.4 | 10.0 | 49.3* | 9.6 | 17.6
CC(=O)Nc1ccc(NC2CCCCC2NS(=O)(=O)c2ccc(Cl)cc2)cc1 (configuration not stated) | 2.1 | 1.7 | 8.3 | -1.1 | 0.2 | 5.0
COc1cc(/C=C(\C#N)C(=O)NC2CCCCC2)ccc1OCc1ccc(C(=O)O)cc1 | 3.5 | -2.8 | 3.9 | 4.8 | 5.1 | 10.5
Cn1c(CCN2CCN(c3ccccn3)CC2)nc2cc(NS(=O)(=O)c3ccc(Cl)cc3)ccc21 | 14.4 | 0.3 | 25.6* | 0.7 | 6.4 | 0.4
